High-throughput results: PubChem BioAssay, The Scripps Research Institute Molecular Screening Center
CHRM1 PAM: human CHRM1 positive allosteric modulation; P11229; CHO-K1 hM1, Fluo-8 calcium fluorescence, ACh EC20; 0% = ACh EC20, 100% = maximal ACh; activation, % at 3 µM; 360,000 tested, 0.088% active; in the data active = activation above about 19%, passing the limit was not always enough
Target sequence (P11229 whole entry, looked up): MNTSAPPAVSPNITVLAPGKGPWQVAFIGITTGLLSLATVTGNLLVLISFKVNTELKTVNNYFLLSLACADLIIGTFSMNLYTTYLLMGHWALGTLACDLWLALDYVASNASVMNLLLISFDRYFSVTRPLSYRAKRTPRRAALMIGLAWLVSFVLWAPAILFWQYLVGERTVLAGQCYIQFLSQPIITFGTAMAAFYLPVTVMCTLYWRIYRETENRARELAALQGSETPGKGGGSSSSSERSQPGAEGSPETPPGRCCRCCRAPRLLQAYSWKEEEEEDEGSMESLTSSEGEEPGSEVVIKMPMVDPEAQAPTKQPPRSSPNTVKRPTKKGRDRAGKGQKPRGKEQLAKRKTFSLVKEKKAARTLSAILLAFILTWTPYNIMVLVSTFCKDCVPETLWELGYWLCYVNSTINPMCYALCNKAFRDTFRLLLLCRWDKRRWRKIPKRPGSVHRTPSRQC
M1 antag: antagonists of human M1 muscarinic receptor | P11229 | 360,000 tested, 1.3% active | CHO-K1 hM1, Fluo-8 calcium fluorescence, ACh EC80 antagonist | inhibition, % at 3 µM;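 active = percent inhibition above its own plate's cutoff, namely the mean of that plate's compound wells plus 3 SD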;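 note: peak over basal fluorescence ratio during 140 s after agonist addition; 0% = ACh EC80 plus DMSO and 100% = DMSO alone without agonist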
CHO-K1 Ca antag: M1 antagonist counterscreen hit in parental CHO-K1 cells; ATP-induced calcium, Fluo-8 fluorescence; inhibition, % at 3 µM; 360,000 tested, 0.6% active;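 active = inhibition above a per-plate cutoff, the plate's mean sample inhibition plus 3 SD, cut at about 24% in these data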;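 note: 0% = DMSO plus EC80 ATP and 100% = DMSO alone without ATP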
CHO-K1 Ca PAM: counter-screen for M1 PAMs: effect in parental CHO-K1 cells; AID 602247; ATP EC20, Fluo-8 calcium fluorescence; 0% at ATP EC20, 100% at ATP max; activation, % at 3 µM; 360,000 tested, 0.02% active;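 active = activation above the run cutoff, the mean activation of all test compounds plus 3 SD, cut at about 40% in these data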;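 note: peak over basal fluorescence ratio in a 140 s read after ATP addition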
M1 ag: agonists of human M1 muscarinic receptor; P11229; CHO-K1 hM1, Fluo-8 calcium fluorescence, agonist mode; 0% DMSO, 100% acetylcholine EC100; activation, % at 3 µM; 360,000 tested, 0.33% active;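 active = activation above the run's mean compound activation plus 3 SD, cut at about 16% in these data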;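 note: peak over basal fluorescence ratio within a 140 s kinetic read after compound addition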
M1 ag parental: nonselective activator or artifact in parental CHO-K1 cells; Fluo-8 calcium fluorescence; scaled to maximal ATP response, vehicle zero; activation, % at 3 µM; 360,000 tested, 0.48% active; AID 602248; in the data active = activation above about 15%;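 note: untransfected CHO-K1 host cells lacking M1 receptor as counterscreen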
Active calls of the source: *. Only some compounds are listed: those with a hit (about 2.3% of all), similar ones and a draw of the others.

How did O=C(Nc1ccc(Oc2ccccc2)cc1)c1csc([C@@H]2O[C@H](CO)[C@@H](O)[C@H]2O)n1 do in these assays?
CHRM1 PAM: -14; M1 antag: 34*; CHO-K1 Ca antag: 2; CHO-K1 Ca PAM: 4; M1 ag: 1; M1 ag parental: 6

How did CCCNC(=O)C(Cc1ccc(F)cc1)NC(=O)c1ccccc1 (stereo not given) do in these assays?
CHRM1 PAM: -2; M1 antag: 5; CHO-K1 Ca antag: -14; CHO-K1 Ca PAM: 5; M1 ag: -1; M1 ag parental: 0

What do the screens show for `COc1ccccc1NC(=S)NC(=O)Cc1ccc(Cl)cc1`?
CHRM1 PAM: -6; M1 antag: 13; CHO-K1 Ca antag: -3; CHO-K1 Ca PAM: -14; M1 ag: 6; M1 ag parental: 0

How did CCN(CC)S(=O)(=O)c1ccc(N2Cc3ccccc3C2=N)cc1 do in these assays?
CHRM1 PAM: -9; M1 antag: 30*; CHO-K1 Ca antag: -2; CHO-K1 Ca PAM: 8; M1 ag: -3; M1 ag parental: 5

Results for CCOC(=O)CN1CCC(C2(c3cc4ccccc4[nH]3)OCCO2)CC1 ?
CHRM1 PAM: 5; M1 antag: -3; CHO-K1 Ca antag: 3; CHO-K1 Ca PAM: 12; M1 ag: 3; M1 ag parental: 2

What do the screens show for `CCOC(=O)N1CCN(C(=O)CSCC(=O)Nc2nc(-c3ccc(-c4ccccc4)cc3)cs2)CC1`?
CHRM1 PAM: -19; M1 antag: 48*; CHO-K1 Ca antag: 7; CHO-K1 Ca PAM: 8; M1 ag: 4; M1 ag parental: 8

How did Cc1ccccc1-n1nnnc1SC(C)C(=O)Nc1ccc(N2CCN(C)CC2)cc1 (stereo not given) do in these assays?
CHRM1 PAM: -21; M1 antag: 51*; CHO-K1 Ca antag: -8; CHO-K1 Ca PAM: 5; M1 ag: -5; M1 ag parental: 0

What do the screens show for `O=C(C[n+]1cc(-c2ccc(Cl)cc2)n2c1CCC2)N1c2ccccc2Sc2ccccc21`?
CHRM1 PAM: -26; M1 antag: 97*; CHO-K1 Ca antag: 4; CHO-K1 Ca PAM: -3; M1 ag: -8; M1 ag parental: 0

Results for CN1CCN(S(=O)(=O)c2cccc(C(=O)NCCC3=CCCCC3)c2)CC1 ?
CHRM1 PAM: 13; M1 antag: -12; CHO-K1 Ca antag: 9; CHO-K1 Ca PAM: 5; M1 ag: -6; M1 ag parental: 1

What do the screens show for `CCOC(=O)N1CCC(NC2CCCCCCC2)CC1`?
CHRM1 PAM: -27; M1 antag: 74*; CHO-K1 Ca antag: -4; CHO-K1 Ca PAM: 1; M1 ag: -7; M1 ag parental: 2

How did Cn1c(=O)n(-c2cccc(Cl)c2)c(=O)c2c3c(sc21)COC(C)(C)C3 do in these assays?
CHRM1 PAM: 11; M1 antag: -7; CHO-K1 Ca antag: 30*; CHO-K1 Ca PAM: -7; M1 ag: 1; M1 ag parental: -1

Results for CN(C)S(=O)(=O)c1ccc(NC(=O)c2cc(-c3cccs3)nc3ccccc23)cc1 ?
CHRM1 PAM: -16; M1 antag: 42*; CHO-K1 Ca antag: 10; CHO-K1 Ca PAM: -6; M1 ag: -1; M1 ag parental: 6

How did O=C(NCC(c1ccco1)N1CCCC1)c1ccccc1F (stereo not given) do in these assays?
CHRM1 PAM: 4; M1 antag: -9; CHO-K1 Ca antag: -5; CHO-K1 Ca PAM: 17; M1 ag: -7; M1 ag parental: 0

What do the screens show for `O=C(COC(=O)c1c2c(nc3ccccc13)CCN(Cc1ccccc1)C2)Nc1c(F)cccc1F`?
CHRM1 PAM: -13; M1 antag: 36*; CHO-K1 Ca antag: 2; CHO-K1 Ca PAM: 4; M1 ag: -2; M1 ag parental: 6

How did CC(C)CN1C(=S)SC(C)(C)C1n1oc(=O)n(-c2ccc(Cl)cc2)c1=O (stereo not given) do in these assays?
CHRM1 PAM: -30; M1 antag: 51*; CHO-K1 Ca antag: -13; CHO-K1 Ca PAM: 20; M1 ag: -8; M1 ag parental: 1

Results for CN1CCN(C(=O)/C(=C/c2ccc(F)cc2)c2ccsc2)CC1 ?
CHRM1 PAM: -24; M1 antag: 98*; CHO-K1 Ca antag: -6; CHO-K1 Ca PAM: 9; M1 ag: -6; M1 ag parental: 1

How did COc1ccccc1C(CNC(=O)c1ccc(NS(=O)(=O)c2ccc(F)c(C)c2)cc1)N(C)C (stereo not given) do in these assays?
CHRM1 PAM: -9; M1 antag: 21; CHO-K1 Ca antag: -13; CHO-K1 Ca PAM: 10; M1 ag: 28*; M1 ag parental: 1

Results for Cc1cc(C)c(CN2CCN(C(=O)Cn3cnc4c(OCc5ccccc5)ncnc43)CC2)c(C)c1 ?
CHRM1 PAM: 4; M1 antag: 1; CHO-K1 Ca antag: 0; CHO-K1 Ca PAM: -8; M1 ag: 1; M1 ag parental: 2

What do the screens show for `CC1=CC(C)(C)N(C(=O)CNC2CCCC2)c2cc(C)ccc21`?
CHRM1 PAM: -23; M1 antag: 99*; CHO-K1 Ca antag: -16; CHO-K1 Ca PAM: 9; M1 ag: -7; M1 ag parental: 0

How did Cc1cc(C)nc(NC(=NCCc2c[nH]c3ccccc23)NC(=O)Nc2ccc(Cl)c(Cl)c2)n1 do in these assays?
CHRM1 PAM: 7; M1 antag: -6; CHO-K1 Ca antag: 0; CHO-K1 Ca PAM: 17; M1 ag: -6; M1 ag parental: 0

Results for O=C(Nc1ccccc1SC(=O)c1ccccc1)c1ccccc1 ?
CHRM1 PAM: 8; M1 antag: -3; CHO-K1 Ca antag: 11; CHO-K1 Ca PAM: 6; M1 ag: 0; M1 ag parental: 3

Results for Cc1ccc2c(c1)C(=O)C(=O)N2Cc1ccc(Br)cc1 ?
CHRM1 PAM: 9; M1 antag: 0; CHO-K1 Ca antag: 1; CHO-K1 Ca PAM: -8; M1 ag: 21*; M1 ag parental: 0

What do the screens show for `Cn1cnnc1SCCNS(=O)(=O)c1cccc([N+](=O)[O-])c1`?
CHRM1 PAM: 2; M1 antag: 3; CHO-K1 Ca antag: 11; CHO-K1 Ca PAM: -6; M1 ag: -2; M1 ag parental: 0

What do the screens show for `CCN(CC)CCNC(=O)c1ccc(NC(=O)c2ccc3c(c2)CCC3)cc1`?
CHRM1 PAM: -11; M1 antag: 14; CHO-K1 Ca antag: -16; CHO-K1 Ca PAM: 16; M1 ag: -10; M1 ag parental: 2

How did O=C(CCc1ccc(S(=O)(=O)N2CCOCC2)cc1)Nc1ccc(F)cc1[N+](=O)[O-] do in these assays?
CHRM1 PAM: -2; M1 antag: -1; CHO-K1 Ca antag: -5; CHO-K1 Ca PAM: 9; M1 ag: -1; M1 ag parental: 0

How did O=C(OCC(=O)N1CCOCC1)c1cc(-c2ccccc2)nc2ccccc12 do in these assays?
CHRM1 PAM: 0; M1 antag: -19; CHO-K1 Ca antag: -19; CHO-K1 Ca PAM: 15; M1 ag: -1; M1 ag parental: 2
